Source: PubChem (National Center for Advancing Translational Sciences (NCATS))
This excerpt belongs to a sample that is enriched for hits.
Shiga toxin inh – A qHTS for Small Molecule Inhibitors of Shiga Toxin. Vero cells, Shiga toxin protein synthesis inhibition reporter. inhibition, % at 38.7 µM. actives 9.2% (n = 290,000). AID 2315, 2010; in the data active = inhibition mostly above about 28%, no sharp cut-off; inactive = mostly below about 43%; note: 0% is about no effect
Cycloheximide cs – Cycloheximide Counterscreen for Small Molecule Inhibitors of Shiga Toxin; AID 2314, 2010; cell reporter, cycloheximide protein synthesis inhibition counterscreen; actives 12% (n = 300,000); max response, %; in the data active = max response mostly above about 13%, no sharp cut-off; inactive = mostly below about 14%; note: read at 38.3 µM for the half of the compounds with a filed dose; 0% is about no effect
LmPK inhibitor – qHTS Assay for Inhibitors of Leishmania Mexicana Pyruvate Kinase (LmPK) | purified LmPK, Kinase-Glo ATP luminescence, 1 h | actives 0.37% (n = 290,000) | Q27686 | Potency, µM (titrated, usually from 57.5 µM), inactives show at the highest dose activity change, negative = inhibition, actives largely listed as inhibitors | AID 1721, 2009; note: potency is the fitted concentration of half-maximal effect; % is set by controls: 0 for no effect and ±100 for the full control effect
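Screened at intermediate enzyme activity to detect both inhibitors and activators: LmPK at 0.1 nM, with a 0.5 nM enzyme column as activation reference. PEP 0.5 mM, ADP 0.1 mM; ATP detected by luminescence after 1 h.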
RE007 growth inh – qHTS Assay for Inhibitors of the HIV-1 protein Vpr. actives 0.21% (n = 360,000). Potency, µM (series often up to 92.2 µM), inactives show at the top dose activity change, negative = less growth, hits mostly inhibitors. S. pombe RE007 Vpr strain, BacTiter-Glo ATP luminescence, 24 h; active = well fitted falling curve with a large enough effect; inconclusive = small, poorly fitted or top-dose-only effect; inactive = no such curve, though single readings can be large or run the other way; note: potency is the fitted concentration of half-maximal effect; % is set by controls: 0 for no effect and ±100 for the full control effect; nearly all actives have a fitted effect of over 50% in size
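Fission yeast strain RE007, carrying one chromosomally integrated HIV-1 vpr copy, was seeded at OD 0.01 in PMG+AL medium with 23 nL pinned compound. After 24 h at 30 °C and 99% humidity, viability was read by BacTiter-Glo luminescence.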
FBPA Giardia inh – qHTS Assay for Inhibitors of Fructose-1,6-bisphosphate Aldolase from Giardia Lamblia | purified Giardia FBPA | Potency, µM (highest dose often 59.6 µM), for the others: at the top dose activity, negative = inhibition, most hits filed as inhibitors | actives 0.71% (n = 290,000) | AID 2451, 2010; note: potency is the fitted concentration of half-maximal effect; % is set by controls: 0 for no effect and ±100 for the full control effect; nearly all actives have a fitted effect of over 55% in size
Target sequence (A8B2U2 whole entry, looked up): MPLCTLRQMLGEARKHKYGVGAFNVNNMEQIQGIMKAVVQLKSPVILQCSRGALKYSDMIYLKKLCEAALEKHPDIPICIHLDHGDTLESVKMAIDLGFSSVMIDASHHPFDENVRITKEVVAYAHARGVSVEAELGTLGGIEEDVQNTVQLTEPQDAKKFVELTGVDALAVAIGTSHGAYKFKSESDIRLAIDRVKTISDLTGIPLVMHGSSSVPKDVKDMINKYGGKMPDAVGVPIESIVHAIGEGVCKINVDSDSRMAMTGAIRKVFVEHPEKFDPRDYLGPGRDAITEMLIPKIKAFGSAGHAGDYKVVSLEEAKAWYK
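40 nM FBPA preincubated 10 min at RT with compound (up to 57.5 uM final), then substrate plus GAPDH/TPI/NAD/arsenate coupling and diaphorase/resazurin added. Fluorescence read after 20 min at RT, 525/598 nm.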
TbPYK inhibitor – qHTS of Trypanosoma Brucei Inhibitors. pyruvate kinase (Trypanosoma brucei), Q57TT1. TbPYK enzyme, Kinase-Glo Plus ATP luminescence, 45 min. Potency, µM (series often up to 76.8 µM), without a hit: at the highest dose activity, negative = inhibition, most hits filed as inhibitors. actives 0.12% (n = 410,000). AID 624173, 2012; note: potency is the fitted concentration of half-maximal effect; % is set by controls: 0 for no effect and ±100 for the full control effect; nearly all actives have a fitted effect of over 50% in size
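Readout: single end-point luminescence (Kinase-Glo Plus, 10 min). Reaction conditions were TbPYK/substrate plus 130 uM ADP, 45 min at RT, pH 7.2 TEA buffer. No-enzyme wells served as controls, and data were normalized before concentration-response fitting.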
* hit, by the source's call; ? = inconclusive; / = no result given. Unless noted, calls come from the whole dose curve; as a rule, active = well fitted curve in the direction sought with a large enough effect; inconclusive = small, poorly fitted or top-dose-only effect, or another doubt; inactive = no such curve, though single readings can be large; an effect the other way counts as inactive or inconclusive.

SMILES	Shiga toxin inh	Cycloheximide cs	LmPK inhibitor	RE007 growth inh	FBPA Giardia inh	TbPYK inhibitor
NCCc1c[nH]c2ccc(O)cc12	-13.2	41.7*	/	/	-25.0%	/
CN(Cc1ccccc1)C(=O)C(C(=O)c1ccc(F)cc1)n1cc(Cl)ccc1=O (configuration not stated)	48.4*	41.0*	3.2%	0.7%	-5.9%	-1.3%
COc1ccc(/C=N/Nc2nnc(C)n2N)cc1OC	-5.0	10.8	-1.1%	-22.5%	22.3µM*	0.9%
O=C(CN(c1ccccc1F)S(=O)(=O)c1ccccc1)Nc1ccc2c(c1)OCCO2	120.2*	47.6*	1.5%	-15.0%	/	-3.0%
Cc1cc(Br)ccc1NC(=O)c1sc2nc3n(c(=O)c2c1C)CCCC3	/	/	/	/	/	1.3%
Cc1ccc(C(=O)Nc2nccs2)cc1	115.9*	36.6*	?	?	-6.9%	0.9%
O=C(NCc1ccccn1)Nc1cc(Cl)ccc1Cl	90.2*	35.7	-8.3%	12.0%	/	1.2%
CC1CCC2(CC1)NC(=O)N(CC(=O)N1CCN(S(=O)(=O)c3ccccc3)CC1)C2=O (configuration not stated)	-9.5	-4.0	0.7%	5.1%	2.9%	-4.7%
CC(C)N1CCc2c(sc(NC(=O)CCc3ccccc3)c2C(N)=O)C1	3.7	4.9	0.4%	-1.8%	-26.1%	-2.3%
Cc1cccc(C(=O)NNC(=O)c2ccc(F)cc2)c1	16.4	14.0*	-1.4%	-13.8%	1.8%	4.4%
Cn1c(CC(=O)Nc2ccccc2)cc2ccccc21	45.5*	40.0*	0.3%	-0.1%	1.5%	-0.9%
O=C1NC2(Nc3ccccc31)C(=O)Nc1ccccc12 (configuration not stated)	58.9*	23.6*	-2.6%	-13.6%	-6.9%	-5.9%
CC(=O)NC(CC(C)C)C(=O)NC(Cc1ccccc1)C(N)=O (configuration not stated)	8.8	8.8*	3.1%	-14.9%	7.8%	-1.4%
COc1ccc(/C(C)=N/Nc2nc3ccccc3nc2C)cc1	76.0*	45.3*	-9.8%	11.0%	?	0.6%
CC#CCCCC(=O)Nc1cccc(C(=O)O)c1	81.9*	25.4*	1.7%	-6.1%	-0.2%	-1.6%
COc1ccccc1/C=C/C(=O)Nc1ccc(N2CCOCC2)cc1	25.2	4.5	-0.1%	-5.6%	0.3%	0.9%
Cc1ccc(Cn2c(=O)n(Cc3ccccc3)c(=O)c3c(C)c(C)sc32)cc1	/	/	/	/	/	6.3%
Oc1c(C=Nc2cccc3cccnc23)sc2ccccc12	81.5	31.1	?	/	5.1%	/
CCS(=O)(=O)c1oc(-c2ccc(F)cc2)nc1S(=O)(=O)c1ccc(Br)cc1	/	/	/	/	/	2.8%
CC(=O)Nc1ccc(NC(=O)CSc2nccn2C)cc1	/	/	/	/	/	1.9%
COc1ccc(C(=O)Nc2ccc3nc(SCC(=O)N(C)c4ccccc4)sc3c2)cc1	/	/	/	/	/	2.0%
Cc1ccc(C(CC(=O)c2ccc(Cl)cc2)C(=O)O)cc1 (configuration not stated)	2.2	-0.4	-4.9%	-12.5%	0.1%	-7.6%
CN(CCc1ccccn1)C(=O)CCc1nnc(CCCc2ccccc2)o1	72.8*	45.0*	-6.6%	-9.2%	2.1%	1.9%
CCOC(=O)Cc1csc(NC(=O)CCc2ccccc2)n1	-0.6	-3.4	-3.2%	11.9%	3.1%	-6.6%
Clc1ccc2nc(CSCc3ccccc3)cn2c1	98.5*	48.8*	-6.1%	8.2%	-2.3%	-2.8%
Cc1ccc(-n2c(C3CC3c3ccc(Cl)cc3)n[nH]c2=S)cc1 (configuration not stated)	-15.8	-6.1	7.94µM*	-2.7%	9.2%	?
Cc1cccc(-n2c(Cn3nc(C)c([N+](=O)[O-])c3C)n[nH]c2=S)c1	-7.9	-1.8	-21.0%	12.4%	-11.5%	-29.0%
O=C(CSC1=NCCS1)Nc1nc2ccccc2s1	81.2*	28.2*	3.5%	-27.4%	-0.1%	-1.4%
Cc1ccc2cc3c(N)c(C(=O)Nc4c(C)[nH]c(=O)[nH]c4=O)sc3nc2c1	-9.8	-2.4	1.5%	4.4%	-13.8%	-3.9%
